Measurements from the supplement of paper PMC11732987, “Enantioselective OTUD7B fragment discovery through chemoproteomics screening and high-throughput optimisation” (Communications Chemistry, 2025).

Tests used:
Assay in all cases: log2 ratio of Biotin-Ahx-Ub-VS probe labelling (fragment/DMSO); higher = less target engagement (more negative = stronger competition), active = hit call of the paper (q ≤ 0.05, log2 ratio ≤ -1)
Conditions in all cases: compound concentration: 200 uM; treatment time: 3 h
USP19 = biological target: T1, USP19 (UniProt O94966)
T1 sequence (whole entry): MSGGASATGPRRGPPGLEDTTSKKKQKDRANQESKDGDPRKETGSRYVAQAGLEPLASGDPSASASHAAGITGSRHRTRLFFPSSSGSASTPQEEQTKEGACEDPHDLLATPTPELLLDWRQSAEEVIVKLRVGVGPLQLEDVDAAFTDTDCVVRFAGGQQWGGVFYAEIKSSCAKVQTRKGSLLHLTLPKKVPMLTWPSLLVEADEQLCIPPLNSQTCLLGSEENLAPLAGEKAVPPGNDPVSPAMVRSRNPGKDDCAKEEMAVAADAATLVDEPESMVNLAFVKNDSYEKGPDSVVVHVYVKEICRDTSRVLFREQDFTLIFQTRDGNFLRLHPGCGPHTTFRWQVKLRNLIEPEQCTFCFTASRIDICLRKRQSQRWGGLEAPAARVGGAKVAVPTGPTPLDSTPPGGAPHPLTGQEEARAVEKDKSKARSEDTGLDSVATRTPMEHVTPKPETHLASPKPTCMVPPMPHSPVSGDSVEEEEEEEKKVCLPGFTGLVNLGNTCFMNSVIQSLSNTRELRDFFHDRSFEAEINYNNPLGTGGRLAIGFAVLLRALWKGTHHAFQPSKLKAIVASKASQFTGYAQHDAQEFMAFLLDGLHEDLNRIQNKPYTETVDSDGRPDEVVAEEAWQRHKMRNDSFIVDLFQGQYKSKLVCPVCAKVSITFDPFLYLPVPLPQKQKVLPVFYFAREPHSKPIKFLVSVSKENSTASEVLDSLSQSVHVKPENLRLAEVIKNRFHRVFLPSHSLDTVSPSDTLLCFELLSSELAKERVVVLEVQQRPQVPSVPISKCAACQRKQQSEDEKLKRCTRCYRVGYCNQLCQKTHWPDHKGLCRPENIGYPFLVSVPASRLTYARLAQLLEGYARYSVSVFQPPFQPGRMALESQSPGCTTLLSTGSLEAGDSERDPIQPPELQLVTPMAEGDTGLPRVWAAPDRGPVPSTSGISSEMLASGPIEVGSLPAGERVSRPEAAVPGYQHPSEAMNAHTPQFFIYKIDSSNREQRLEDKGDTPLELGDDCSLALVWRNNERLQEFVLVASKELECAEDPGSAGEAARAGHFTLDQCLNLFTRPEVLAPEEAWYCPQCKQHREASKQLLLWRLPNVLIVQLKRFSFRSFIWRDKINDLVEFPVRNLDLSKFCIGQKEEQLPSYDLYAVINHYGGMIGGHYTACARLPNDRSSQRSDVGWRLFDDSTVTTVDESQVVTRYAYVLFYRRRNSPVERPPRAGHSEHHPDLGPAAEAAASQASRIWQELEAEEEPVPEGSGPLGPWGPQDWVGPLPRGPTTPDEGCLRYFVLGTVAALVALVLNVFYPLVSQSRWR
How it was run: (§1)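 Triplicate samples of HEK293T lysate, 495 µg each, received fragment at 200 µM or vehicle for 3 h, followed by Biotin-Ahx-Ub-VS (0.5 µM final) for 1 h. After NeutrAvidin enrichment of labelled DUBs and LysC/trypsin digestion, peptides were run by diaPASEF LC-MS/MS. The values are average log2 fragment/vehicle ratios from global-median-normalised Spectronaut label-free quantities, tested by unpaired t-test on proteins having ≥2 unique peptides.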

USP22 = biological target: T2, USP22 (UniProt Q9UPT9)
T2 sequence (whole entry): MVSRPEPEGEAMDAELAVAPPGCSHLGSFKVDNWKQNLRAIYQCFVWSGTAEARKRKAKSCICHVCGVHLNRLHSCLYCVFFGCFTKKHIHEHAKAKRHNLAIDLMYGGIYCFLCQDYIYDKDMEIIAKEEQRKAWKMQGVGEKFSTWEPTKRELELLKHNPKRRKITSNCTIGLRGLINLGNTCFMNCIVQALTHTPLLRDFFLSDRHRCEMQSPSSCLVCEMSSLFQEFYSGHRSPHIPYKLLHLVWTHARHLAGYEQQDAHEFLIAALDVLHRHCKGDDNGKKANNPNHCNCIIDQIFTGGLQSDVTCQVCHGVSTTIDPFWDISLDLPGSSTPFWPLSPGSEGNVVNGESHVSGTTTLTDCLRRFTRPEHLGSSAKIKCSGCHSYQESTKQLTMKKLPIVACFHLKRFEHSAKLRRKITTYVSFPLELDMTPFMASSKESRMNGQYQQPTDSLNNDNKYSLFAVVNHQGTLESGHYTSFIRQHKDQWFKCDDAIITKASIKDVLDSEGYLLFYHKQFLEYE
How it was run: as §1

USP24 = USP24 (UniProt Q9UPU5)
How it was run: as §1

USP25 = biological target: T3, USP25 (UniProt Q9UHP3)
T3 sequence (whole entry): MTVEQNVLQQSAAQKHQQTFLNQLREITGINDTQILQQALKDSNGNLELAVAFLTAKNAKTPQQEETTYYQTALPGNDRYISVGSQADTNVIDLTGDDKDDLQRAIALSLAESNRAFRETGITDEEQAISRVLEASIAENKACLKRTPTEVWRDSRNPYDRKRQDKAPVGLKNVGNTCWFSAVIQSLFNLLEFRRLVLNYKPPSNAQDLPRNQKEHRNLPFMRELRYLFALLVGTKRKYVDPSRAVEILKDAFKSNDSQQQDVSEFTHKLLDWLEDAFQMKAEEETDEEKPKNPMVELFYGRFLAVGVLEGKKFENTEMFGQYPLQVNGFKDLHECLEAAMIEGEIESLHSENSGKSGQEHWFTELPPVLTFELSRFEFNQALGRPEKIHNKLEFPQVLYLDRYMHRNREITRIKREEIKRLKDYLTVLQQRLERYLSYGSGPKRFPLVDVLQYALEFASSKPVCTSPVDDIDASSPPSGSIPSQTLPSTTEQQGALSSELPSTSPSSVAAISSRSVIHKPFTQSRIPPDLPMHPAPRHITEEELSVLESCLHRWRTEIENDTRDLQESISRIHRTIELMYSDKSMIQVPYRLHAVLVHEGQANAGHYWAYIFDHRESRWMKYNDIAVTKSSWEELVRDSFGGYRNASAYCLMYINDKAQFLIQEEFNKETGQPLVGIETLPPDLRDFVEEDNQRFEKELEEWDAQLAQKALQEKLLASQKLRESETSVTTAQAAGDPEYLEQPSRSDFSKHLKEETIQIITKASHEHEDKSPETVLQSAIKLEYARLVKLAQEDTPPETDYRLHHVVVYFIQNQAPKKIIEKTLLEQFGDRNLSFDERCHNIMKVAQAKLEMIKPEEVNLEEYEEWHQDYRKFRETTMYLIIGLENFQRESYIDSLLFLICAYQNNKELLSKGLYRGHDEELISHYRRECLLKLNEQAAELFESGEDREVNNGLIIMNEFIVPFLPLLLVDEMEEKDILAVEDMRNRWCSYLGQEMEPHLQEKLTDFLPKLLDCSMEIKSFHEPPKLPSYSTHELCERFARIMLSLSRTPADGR
How it was run: as §1

USP28 = biological target: T4, USP28 (UniProt Q96RU2)
T4 sequence (whole entry): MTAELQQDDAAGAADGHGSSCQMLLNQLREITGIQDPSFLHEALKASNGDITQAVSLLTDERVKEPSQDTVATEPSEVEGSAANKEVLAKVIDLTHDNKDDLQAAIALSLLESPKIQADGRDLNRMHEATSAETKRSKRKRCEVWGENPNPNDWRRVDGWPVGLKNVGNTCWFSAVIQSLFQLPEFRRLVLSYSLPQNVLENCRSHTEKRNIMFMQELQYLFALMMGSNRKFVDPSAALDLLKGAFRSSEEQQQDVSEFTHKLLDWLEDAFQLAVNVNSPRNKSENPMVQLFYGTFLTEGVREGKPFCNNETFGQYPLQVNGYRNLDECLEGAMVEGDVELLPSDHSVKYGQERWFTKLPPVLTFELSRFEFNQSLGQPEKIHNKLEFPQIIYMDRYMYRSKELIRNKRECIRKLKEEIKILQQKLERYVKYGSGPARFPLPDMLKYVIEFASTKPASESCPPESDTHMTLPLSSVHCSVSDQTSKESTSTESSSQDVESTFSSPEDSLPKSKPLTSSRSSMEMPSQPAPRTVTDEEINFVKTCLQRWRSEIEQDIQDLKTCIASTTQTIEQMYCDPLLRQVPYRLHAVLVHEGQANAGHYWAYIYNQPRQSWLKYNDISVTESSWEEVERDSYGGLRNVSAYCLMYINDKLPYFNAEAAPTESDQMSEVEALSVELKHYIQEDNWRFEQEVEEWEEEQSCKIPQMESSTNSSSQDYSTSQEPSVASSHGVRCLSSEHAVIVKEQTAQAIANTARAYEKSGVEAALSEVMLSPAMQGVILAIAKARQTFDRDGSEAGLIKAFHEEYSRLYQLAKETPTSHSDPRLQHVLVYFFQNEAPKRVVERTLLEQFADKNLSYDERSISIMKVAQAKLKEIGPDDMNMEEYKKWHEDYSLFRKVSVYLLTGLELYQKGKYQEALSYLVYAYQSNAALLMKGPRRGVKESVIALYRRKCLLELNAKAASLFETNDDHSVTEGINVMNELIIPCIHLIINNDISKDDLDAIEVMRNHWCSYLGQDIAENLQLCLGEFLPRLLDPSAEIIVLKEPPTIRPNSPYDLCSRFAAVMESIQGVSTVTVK
How it was run: as §1

Measured: log2 ratio of Biotin-Ahx-Ub-VS probe labelling

Chain of USP24 (Q9UPU5 whole entry): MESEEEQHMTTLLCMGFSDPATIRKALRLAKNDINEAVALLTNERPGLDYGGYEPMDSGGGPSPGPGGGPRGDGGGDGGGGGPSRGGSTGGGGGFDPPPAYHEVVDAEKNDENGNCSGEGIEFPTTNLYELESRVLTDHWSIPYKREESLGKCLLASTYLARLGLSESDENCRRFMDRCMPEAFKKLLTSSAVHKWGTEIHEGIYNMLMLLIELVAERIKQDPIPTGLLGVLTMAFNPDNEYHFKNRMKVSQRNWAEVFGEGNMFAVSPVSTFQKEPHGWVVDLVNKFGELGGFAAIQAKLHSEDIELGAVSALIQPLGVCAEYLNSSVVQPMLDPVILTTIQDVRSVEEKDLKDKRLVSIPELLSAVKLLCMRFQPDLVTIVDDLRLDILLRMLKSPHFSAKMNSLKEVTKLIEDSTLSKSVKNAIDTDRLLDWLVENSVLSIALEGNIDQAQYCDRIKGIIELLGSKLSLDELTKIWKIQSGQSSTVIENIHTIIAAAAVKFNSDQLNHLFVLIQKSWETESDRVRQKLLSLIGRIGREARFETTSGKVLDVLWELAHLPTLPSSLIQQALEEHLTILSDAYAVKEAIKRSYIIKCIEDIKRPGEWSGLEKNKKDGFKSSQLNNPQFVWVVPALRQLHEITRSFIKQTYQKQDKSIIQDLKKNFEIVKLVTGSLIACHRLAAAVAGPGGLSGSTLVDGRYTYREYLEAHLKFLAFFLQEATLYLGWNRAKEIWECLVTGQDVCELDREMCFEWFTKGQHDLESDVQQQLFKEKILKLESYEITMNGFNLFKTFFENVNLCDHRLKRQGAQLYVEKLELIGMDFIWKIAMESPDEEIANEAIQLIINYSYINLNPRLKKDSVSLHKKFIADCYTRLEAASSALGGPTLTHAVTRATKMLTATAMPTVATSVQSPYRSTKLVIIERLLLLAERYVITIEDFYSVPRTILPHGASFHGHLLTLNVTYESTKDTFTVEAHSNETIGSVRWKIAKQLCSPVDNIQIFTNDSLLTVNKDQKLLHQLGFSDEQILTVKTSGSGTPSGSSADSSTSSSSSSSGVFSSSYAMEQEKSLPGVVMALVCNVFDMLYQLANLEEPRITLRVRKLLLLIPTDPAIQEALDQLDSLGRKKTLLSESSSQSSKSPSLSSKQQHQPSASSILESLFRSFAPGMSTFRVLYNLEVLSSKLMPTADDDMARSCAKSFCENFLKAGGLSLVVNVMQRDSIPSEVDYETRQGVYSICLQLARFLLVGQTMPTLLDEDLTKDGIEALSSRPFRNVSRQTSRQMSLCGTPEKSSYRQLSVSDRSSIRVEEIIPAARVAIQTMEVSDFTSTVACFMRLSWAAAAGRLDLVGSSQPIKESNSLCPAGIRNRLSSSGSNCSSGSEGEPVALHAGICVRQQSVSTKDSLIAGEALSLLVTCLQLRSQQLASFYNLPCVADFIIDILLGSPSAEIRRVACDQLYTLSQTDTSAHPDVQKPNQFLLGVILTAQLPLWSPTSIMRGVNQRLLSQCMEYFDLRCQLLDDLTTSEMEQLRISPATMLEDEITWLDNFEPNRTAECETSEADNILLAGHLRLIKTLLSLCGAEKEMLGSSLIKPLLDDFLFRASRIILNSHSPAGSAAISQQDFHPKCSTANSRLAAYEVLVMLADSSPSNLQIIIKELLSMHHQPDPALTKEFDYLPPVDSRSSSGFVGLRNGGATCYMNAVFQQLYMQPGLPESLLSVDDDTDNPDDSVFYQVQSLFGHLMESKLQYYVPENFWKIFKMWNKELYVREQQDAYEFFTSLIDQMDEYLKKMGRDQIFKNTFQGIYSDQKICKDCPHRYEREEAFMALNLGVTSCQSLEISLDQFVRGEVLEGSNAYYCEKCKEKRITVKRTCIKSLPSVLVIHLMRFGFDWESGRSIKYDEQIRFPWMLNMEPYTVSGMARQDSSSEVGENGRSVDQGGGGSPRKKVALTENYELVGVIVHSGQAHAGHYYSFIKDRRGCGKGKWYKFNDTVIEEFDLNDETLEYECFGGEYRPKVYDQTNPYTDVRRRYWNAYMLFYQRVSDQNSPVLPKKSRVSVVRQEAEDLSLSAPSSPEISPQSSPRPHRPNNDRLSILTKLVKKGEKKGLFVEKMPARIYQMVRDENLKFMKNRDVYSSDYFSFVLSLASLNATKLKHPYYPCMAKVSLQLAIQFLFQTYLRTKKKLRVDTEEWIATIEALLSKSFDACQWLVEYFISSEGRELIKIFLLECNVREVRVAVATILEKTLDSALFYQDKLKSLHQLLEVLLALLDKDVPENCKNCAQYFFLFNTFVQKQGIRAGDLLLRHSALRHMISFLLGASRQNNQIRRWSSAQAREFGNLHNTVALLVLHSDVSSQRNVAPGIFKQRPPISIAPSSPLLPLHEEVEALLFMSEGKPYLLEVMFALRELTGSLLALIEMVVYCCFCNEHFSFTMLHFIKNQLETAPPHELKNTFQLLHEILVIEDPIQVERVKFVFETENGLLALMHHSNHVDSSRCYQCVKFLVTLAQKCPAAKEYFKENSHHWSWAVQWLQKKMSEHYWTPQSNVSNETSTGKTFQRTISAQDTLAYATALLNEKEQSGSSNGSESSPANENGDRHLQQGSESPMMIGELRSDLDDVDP

Cl.Cn1c(CNC(=O)CCl)nc2cccnc21
inactive: USP19 -0.0671 | USP22 -0.175 | USP24 -0.218 | USP25 -0.148 | USP28 -0.316
